Assay results published in PubChem BioAssay (Tox21).
Inconclusive results are not listed. Unmarked numbers belong to inactive results. Activity calls are given as the source filed them. Calls come from the whole dose curve; as a rule, active = well fitted inhibition curve with a large enough effect in the repeat runs; inconclusive = weak or mixed curves; inactive = flat fitted curve, though single readings scatter.
% is set by controls: 0 for no effect and ±100 for the full control effect.

The molecules below were run against Luciferin 4-monooxygenase (Photinus pyralis) (UniProt P08659) (assay: qHTS assay to identify small molecule inhibitors of firefly luciferase (AID 1224835; note: nearly all actives have a fitted effect of over 25% in size)). Settings: purified P. pyralis luciferase, luminescence inhibition; series mostly up to 115 µM; activity change, negative = inhibition: at the top concentration.
Chain of Luciferin 4-monooxygenase (Photinus pyralis) (P08659 whole entry, looked up): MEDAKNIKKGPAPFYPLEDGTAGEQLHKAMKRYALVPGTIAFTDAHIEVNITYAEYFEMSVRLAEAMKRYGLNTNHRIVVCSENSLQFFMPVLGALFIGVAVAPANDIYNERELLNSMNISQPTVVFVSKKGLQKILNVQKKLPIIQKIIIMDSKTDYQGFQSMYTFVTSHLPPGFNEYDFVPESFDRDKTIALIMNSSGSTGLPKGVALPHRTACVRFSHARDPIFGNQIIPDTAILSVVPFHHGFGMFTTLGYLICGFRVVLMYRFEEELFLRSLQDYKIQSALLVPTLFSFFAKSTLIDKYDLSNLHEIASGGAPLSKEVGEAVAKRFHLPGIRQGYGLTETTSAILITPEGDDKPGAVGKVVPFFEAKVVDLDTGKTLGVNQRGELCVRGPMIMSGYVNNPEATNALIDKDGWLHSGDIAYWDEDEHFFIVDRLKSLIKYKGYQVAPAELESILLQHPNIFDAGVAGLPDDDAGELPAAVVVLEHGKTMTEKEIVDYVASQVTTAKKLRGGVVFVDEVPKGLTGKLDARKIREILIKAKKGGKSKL
Text: U.S. Tox21 Program National Center for Advancing Translational Sciences [NCATS] NIH Chemical Genomics Center [NCGC] U.S. Environmental Protection Agency [EPA] National Institutes of Environmental Health Sciences [NIEHS] National Toxicology Program [NTP] U.S. Food and Drug Administration [FDA] Tox21 Assay Overview: Firefly (Photinus pyralis) luciferase is one of the most commonly used transcriptional reporters. Firefly luciferase reporter-gene assays are generally considered one of the most sensitive assay types (Wood, 1995; Wood, 1998). However, it was initially observed, in 1991, by Thompson et al., that compounds that resemble the substrates of firefly luciferase (FLuc) can act as competitive inhibitors of the enzyme, and that these compounds, upon interaction with luciferase in the cell, can actually stabilize the protein and increase its half-life. Previous profiling work by other groups to determine the prevalence of compounds that affect FLuc enzymatic activity (PubChem AID 411) identified that ~3% of the MLSMR library (then at ~72K) inhibited FLuc. […] Thus the Tox21 10K library is profiled for activity against FLuc using a biochemical assay of purified FLuc and KM concentrations of FLuc substrates (D-luciferin and ATP).
These assay plates were then treated with 23nL of compound or DMSO using a Kalypsys pin tool, which allows for delivery of a 6-point interplate titration of each compound to the assay plate (quantitative HTS.) 1 uL of firefly luciferase mix (containing 50 mM Tris acetate, pH 7.6, 0.04 uM P. pyralis luciferase, 0.01% Tween, 0.05% BSA and dH2O) was then delivered by FRD to each well. Luciferase activity was then measured using a ViewLux CCD imager.
With `NC(=S)Nc1cccc2ccccc12` the activity change, negative = inhibition was 2.89% [at 10.5 µM].
For `COC(C(=O)O)c1ccccc1` (stereo not given), the “activity change, negative = inhibition” value was 1.67%.
`C=C(C)C(=O)OCCCCCCCCCCCCCCCCCC` gave an activity change, negative = inhibition of -0.803% [at 23.6 µM].
For `C=C(C)[C@H]1CC=C(C)CC1`, the “activity change, negative = inhibition” value was 6.16%.
`CCO[Si](C)(OCC)OCC` was tested, and the “activity change, negative = inhibition” value was 0.188%.
In the case of `Oc1cc(O)c2c(c1)O[C@H](c1ccc(O)c(O)c1)[C@H](O)C2`, the “activity change, negative = inhibition” value was -0.177% [at 52.9 µM].
`COc1cccc(OC)c1` was tested, and the “activity change, negative = inhibition” value was 0.406%.
For `C=CC(=O)N1CCOCC1`, the “activity change, negative = inhibition” value was 4.13%.
For `COC(=O)CCCCCCCCC(=O)OC`, the “activity change, negative = inhibition” value was 0.37%.
`O=C(O)c1ccccc1S` was tested, and the “activity change, negative = inhibition” value was 0.592% [at 52.9 µM].
For `FC(F)(F)C(F)(F)C(F)(F)C(F)(F)C(F)(F)C(F)(F)C(F)(F)C(F)(F)C(F)(F)C(F)(F)F`, the activity change, negative = inhibition was -2.43% [at 10.5 µM].
With `CO[Si](OC)(OC)OC` the “activity change, negative = inhibition” value was 0.354%.
With `C=C(C)C1CC=C(C)C(O)C1` (stereo not given) the “activity change, negative = inhibition” value was -1.31%.
For `c1cc(CN2CCCCC2)cc(OCCCNc2nc3ccccc3s2)c1`, the “activity change, negative = inhibition” value was -0.696% [at 52.9 µM].
`c1ccc(CCCc2ccccn2)cc1` was tested, and the Potency was 31.7 µM (active).
With `CCCCCCCCCCCCCCCCCCOCC(O)CO` (stereo not given) the “activity change, negative = inhibition” value was -7.87% [at 52.9 µM].
In the case of `C=C(C)C(=O)OCCC(C)OC(=O)C(=C)C` (stereo not given), the “activity change, negative = inhibition” value was -0.245%.
With `CC(=O)N[C@@H](CCC(N)=O)C(=O)O` the “activity change, negative = inhibition” value was 1.48% [at 52.9 µM].
With `CCN1CCCC1CNC(=O)c1cc(S(N)(=O)=O)ccc1OC` (stereo not given) the “activity change, negative = inhibition” value was -1.2%.
`COc1cc(CCC(C)=O)ccc1O` was tested, and the “activity change, negative = inhibition” value was 1.8%.
`CCC(=O)c1cccc(Cl)c1` was tested, and the “activity change, negative = inhibition” value was -1.55%.
`COC(=O)[C@H]1[C@H]2C[C@@H]3c4[nH]c5cc(OC)ccc5c4CCN3C[C@H]2C[C@@H](OC(=O)COc2ccc(OC)cc2)[C@@H]1OC` was tested, and the “activity change, negative = inhibition” value was 0.0315% [at 52.9 µM].
`Nc1ccn(C2CO[C@H](CO)O2)c(=O)n1` (stereo not given in full) was tested, and the “activity change, negative = inhibition” value was -0.995% [at 52.9 µM].
For `CN(C)CCn1nnnc1SCC1=C(C(=O)O)N2C(=O)[C@@H](NC(=O)Cc3csc(N)n3)[C@H]2SC1`, the “activity change, negative = inhibition” value was 0.839% [at 52.9 µM].
With `CCC(C)(C)C1CCC(OC)CC1` (stereo not given) the “activity change, negative = inhibition” value was 1.11%.
In the case of `OCC(CO)(CO)COCC(CO)(CO)CO`, the “activity change, negative = inhibition” value was -0.911%.
For `CCCOc1ccccc1-c1nc2n[nH]nc2c(=O)[nH]1`, the “activity change, negative = inhibition” value was -2.32% [at 52.9 µM].
For `Fc1ccccc1-c1ccccc1`, the “activity change, negative = inhibition” value was 2.03%.
In the case of `C=CCSCC1Nc2cc(Cl)c(S(N)(=O)=O)cc2S(=O)(=O)N1` (stereo not given), the “activity change, negative = inhibition” value was 0.443% [at 52.9 µM].
`C=C(C)[C@@H]1CCC2=CC(=O)C[C@@H](C)[C@]2(C)C1` was tested, and the “activity change, negative = inhibition” value was 3.79%.
`OC[C@H]1O[C@@H]2O[C@H]3[C@H](O)[C@@H](O)[C@@H](O[C@H]4[C@H](O)[C@@H](O)[C@@H](O[C@H]5[C@H](O)[C@@H](O)[C@@H](O[C@H]6[C@H](O)[C@@H](O)[C@@H](O[C@H]7[C@H](O)[C@@H](O)[C@@H](O[C@H]8[C@H](O)[C@@H](O)[C@@H](O[C@H]9[C@H](O)[C@@H](O)[C@@H](O[C@H]1[C@H](O)[C@H]2O)O[C@@H]9CO)O[C@@H]8CO)O[C@@H]7CO)O[C@@H]6CO)O[C@@H]5CO)O[C@@H]4CO)O[C@@H]3CO` was tested, and the “activity change, negative = inhibition” value was 5.43% [at 52.9 µM].
In the case of `C1=C\CC/C=C\CC/C=C\CC/1`, the “activity change, negative = inhibition” value was 1.35%.
`CC(C)[N+](C)(C)CC(O)COc1cccc2ccccc12` (stereo not given) was tested, and the “activity change, negative = inhibition” value was -10.6% [at 52.9 µM].
With `O=C1CC2(CCCC2)CC(=O)N1` the “activity change, negative = inhibition” value was 2.38% [at 52.9 µM].
With `CO[Si](CCCNCCC[Si](OC)(OC)OC)(OC)OC` the “activity change, negative = inhibition” value was -2.79%.
For `NC(=O)c1c(Cl)cccc1Cl`, the “activity change, negative = inhibition” value was 1.29%.
In the case of `O=c1[nH]c(=O)n([C@H]2O[C@H](CO)[C@@H](O)[C@@H]2O)cc1/C=C\Br`, the “activity change, negative = inhibition” value was 0.763% [at 52.9 µM].
With `CCC(C)OC(=O)N1CCCCC1CCO` (stereo not given) the “activity change, negative = inhibition” value was -0.171%.
In the case of `O=Cc1ccccc1[N+](=O)[O-]`, the “activity change, negative = inhibition” value was 1.55%.
In the case of `CCO[Si](CCCN=C=O)(OCC)OCC`, the “activity change, negative = inhibition” value was 1.87%.
